Test [1] relates to Zika virus NS2B-NS3 protease (linked construct). Description: Primary screen NINDS Rhodamine qHTS for Zika virus inhibitors (AID 1347160). Note: nearly all actives have a fitted effect of over 55% in size. Note: potency is the fitted concentration of half-maximal effect. A digest of the protocol:
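Percent inhibition, normalized to uninhibited and enzyme-free controls, is fitted to a 4-parameter Hill equation. Fluorescence change comes from a 15-min cleavage of 1.5 microM bis-peptide Rhodamine110 substrate by 25 nM linked NS2B-NS3 at room temperature.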
On the technique in general: qHTS replaces the single test concentration by a dilution series.

Test [2] is described as follows: A2780 Cisplatin Sensitive Ovarian Cancer Cell Toxicity qHTS against the NCATS CANVASS Library (AID 1347353). Note: nearly all actives have a fitted effect of over 60% in size. Note: potency is the fitted concentration of half-maximal effect. A digest of the protocol: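 Seventy-two-hour exposure of cisplatin-sensitive A2780 ovarian cells to an 11-concentration qHTS series; cytotoxicity is inferred from loss of ATPLite luminescence. Bortezomib titration served as positive control.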
Test [3] can be described thus: SDT Cancer Cell Toxicity qHTS against the NCATS CANVASS Library (AID 1347365). Note: nearly all actives have a fitted effect of over 60% in size. Note: potency is the fitted concentration of half-maximal effect. A digest of the protocol:
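Dispense 500 SDT cells per well; pin-transfer compounds; incubate 72 hr at 37C, 5% CO2, 95% RH; add CellTiterGlo and read luminescence.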

Test [4] can be described thus: qHTS for Hypoxia signaling pathway (HIF-1) antagonists against the NCATS CANVASS Library (AID 1347374). Note: nearly all actives have a fitted effect of over 60% in size. Note: potency is the fitted concentration of half-maximal effect. In short, it runs like this: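 HRE-bla ME-180 cells (2,000/well, 0.5% dialyzed FBS) were pre-incubated 5 h, then given an 11-point compound series plus CoCl2 (60 uM solution as added) for 17 h at 37C. CCF4 β-lactamase read (ex 405, em 460/530 nm) after 2 h at RT.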

Test [5] is described as follows: DH5-alpha competent E. coli microbial cell viability qHTS against the NCATS CANVASS Library (AID 1347377). Conditions: outcome: dose series up to 46.1 µM unless noted. In short, it runs like this:
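Cell viability of competent DH5-alpha E. coli is scored from ATP content by luminescence. Cells sit overnight at 37C with compound across an 11-point concentration series.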

A short description of test [6]: qHTS for Activators of p53 Stress Response Pathway screened against the NCATS CANVASS Library (AID 1347388). Note: potency is the fitted concentration of half-maximal effect. A digest of the protocol:
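p53RE-bla HCT-116 cells (4000/well) were pre-incubated for 5 h, then treated with compound (11 points) for 16 h at 37C. After 2 h with CCF4, the 460/530 nm ratio gave reporter activation; CellTiter-Glo measured viability.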

Test [7] can be described thus: Vero-766 cells viability qHTS against the NCATS CANVASS Library: Counterscreen for Zika virus inhibition assay (AID 1347394). Note: nearly all actives have a fitted effect of over 60% in size. Note: potency is the fitted concentration of half-maximal effect. A digest of the protocol: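 Vero 766, no virus; 1000 cells/well; o/n attach; cpd 11-pt; 72 h, 37C, 5% CO2; CTG luminescence; cell-free media wells = 100% inhibition.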
The nature of test [8]: Panc-1005 Cancer Cell Toxicity qHTS against the NCATS CANVASS Library (AID 1347349). Note: nearly all actives have a fitted effect of over 60% in size. Note: potency is the fitted concentration of half-maximal effect. In short, it runs like this: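 Viability was assessed by adding CellTiter-Glo reagent to treated cultures and reading luminescence after 15min at room temperature. Treatment lasted 72 h at 37 degrees C/5% CO2, using an 11-point series on 1000 cells/well.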
Test [9] can be described thus: HEK-293 Cancer Cell Toxicity qHTS against the NCATS CANVASS Library (AID 1347355). Note: nearly all actives have a fitted effect of over 65% in size. Note: potency is the fitted concentration of half-maximal effect. In short, it runs like this: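 qHTS cytotoxicity: compounds tested in 11 concentrations on 1000 seeded cells per well over 72 h; bortezomib served as control; signal from CellTiter-Glo luminescence.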

Inconclusive results are not listed. A number with no mark means an inactive call. The source made the active and inactive calls. Calls come from the whole dose curve; as a rule, active = well fitted curve in the direction sought with a large enough effect; inconclusive = small, poorly fitted or top-dose-only effect, or another doubt; inactive = no such curve, though single readings can be large; an effect the other way counts as inactive or inconclusive.

Take `COC12OC1(C13OC1(OC)C(=O)c1cc4cc(C)oc(=O)c4c(O)c1C3O)C(O)c1c(cc3cc(C)oc(=O)c3c1O)C2=O` (stereo not drawn): the Potency in test [1] was 3.11 µM (active); in test [4], 14.9 µM (active); in test [7] it was 23.4 µM (active). Moreover, the Potency entry in test [2], in test [3] and in test [6] was “inactive” throughout. Moreover, the molecule was classed as inactive in [5].
On to `C[C@H]1C=C[C@H]2CCCC[C@@H]2[C@H]1C(=O)[C@H]1CC2=C(C(=O)O)CCN2C1=O`, for which the Potency in test [1] is 11 µM (active). Besides, the Potency result in [4], in test [6] and in test [7] was “inactive” in each case.
In the case of `CCC(=O)N[C@@H](C[C@H](C)C(Cl)(Cl)Cl)C(=O)N1C(=O)C=C(OC)[C@@H]1CC(C)C`, the Potency result in test [1], in test [8], in test [4], in [6] and in [7] was “inactive” throughout. Besides, the molecule was classed as inactive in test [5].
Regarding `C[n+]1cc2cc(C(N)=O)[nH]c3c(=N)c(Cl)c(N)c1c23`, the results for the Potency in test [1] and in test [3] were 44 µM (active) and 16.6 µM (active), respectively. Further, the Potency entry in test [9] and in test [7] was “inactive” throughout.
With `O=c1cc(-c2ccc(O)c(O)c2)oc2cc(O[C@@H]3O[C@H](CO)[C@@H](O)[C@H](O)[C@H]3O)cc(O)c12`, the Potency in test [1] was 17.5 µM (active). The outcome in test [5] was inactive. In test [6], the Potency entry is “inactive”.
In the case of `Cc1occ2c1C(=O)c1c(cc(O)c(O)c1O)C2=O`, the Potency in test [1] is 13.9 µM (active); in test [6] it was 11.7 µM (active). For the same molecule, in test [5], the call was inactive.
`C/C1=C/[C@@H](C)[C@H](O)[C@@H](O)/C=C/CC/C=C/C(=O)O[C@@H]1[C@H](C)C(=O)CCCC1CC(=O)NC(=O)C1`: the Potency result in [1], in [2], in [4] and in [7] was “inactive” in each case. Moreover, in test [3], the Potency is 20.9 µM (active). Also, the result in test [5] was inactive.
As to `CC(C)C[C@@H]1c2c(O)c(C=O)c(O)c(C=O)c2O[C@]2(C)C=C[C@@H](C(C)C)C[C@H]12`, in test [1], the Potency was 13.9 µM (active). In addition, the Potency entry in test [8] and in test [7] was “inactive” throughout. In test [5], the result was inactive.
With `COc1ccc2[nH]c3c(c2c1)CCN1C[C@H]2C[C@@H](OC(=O)c4cc(OC)c(OC)c(OC)c4)[C@H](OC)[C@@H](OC)[C@H]2C[C@H]31`, the Potency result in [1] and in test [7] was “inactive” each time. The Potency was 13.3 µM (active) in [8], 20.9 µM (active) in test [9] and 0.526 µM (active) in [3]. The call in test [5] was inactive.
Regarding `COc1cc(O)c(C(=O)[C@@H]2[C@H](CC=C(C)C)C(C)=CC[C@H]2c2ccccc2)c(O)c1`, the Potency in [1] is 15.6 µM (active); in test [8] it was 9.43 µM (active); in test [9], 20.9 µM (active).
In the case of `C[C@]12CC[C@]3(C1)[C@H](CC2=O)C[C@@H](OC(=O)c1ccccc1)[C@H]1[C@](C)(C(=O)O)CCC[C@@]13C`, the Potency was 19.6 µM (active) in [1] and 16.6 µM (active) in test [2].
Turning to `COc1c(O)cc2c(c1O)C(=O)c1c(coc1C)C2=O`, the figures for the Potency in test [1] and in test [4] were 9.84 µM (active) and 14.9 µM (active), respectively. Also, the Potency entry in test [8] and in [7] was “inactive” in each case. Besides, in test [5], the call was inactive.
Turning to `C/C=C/C1C=CC2CC(C)CC(C)C2C1C(=O)CC(=O)NC(CO)C/C=C/CCCCC` (stereo not drawn), the Potency in test [1] is 11 µM (active); in test [3] it was 1.48 µM (active); in [4], 29.8 µM (active).
Consider `CC(=O)O[C@H]1c2ccccc2-c2c3c(cc4c2[C@@H]1N(C(C)=O)CC4)OCO3`, for which the Potency in test [1] was 55.3 µM (active). Moreover, the call in [5] was inactive. For the same molecule, the Potency result in [6] is “inactive”.
Consider `COc1cc2c(c(O)c1O)C(=O)c1c(coc1C)C2=O`, for which the Potency was 3.11 µM (active) in test [1], 9.43 µM (active) in [8] and 14.8 µM (active) in test [3]. The result in test [5] was inactive.
Consider `O=C1CC2OCC=C3CN4C5CC3C2[C@@H]2N1c1ccccc1[C@]52C[C@@H]4C1=C[C@H]2C3CC4N(CC[C@@]45c4ccccc4N(C1=O)[C@@H]25)C/C3=C/CO` (stereo partly drawn), for which, in test [1], the Potency result was “inactive”. Further, the results for the Potency in test [2], in [9] and in test [3] were 7.43 µM (active), 16.6 µM (active) and 20.9 µM (active), respectively. In addition, in test [5], the outcome was inactive.
With `CC(C)=CCC[C@]12c3cc4c(cc3CC[C@@]1(C)[C@H](C)CC[C@@H]2O)[nH]c1ccccc14`, the Potency in [1] is 24.7 µM (active). Also, the Potency result in [3] was “inactive”. Also, the call in [5] was inactive.
As to `C=C[C@@]1(C)CC[C@@H]([C@H](C)C(=O)/C=C/C(C)(C)O)O1`, the results for the Potency in test [1] and in [9] were 55.3 µM (active) and 26.4 µM (active), respectively. Besides, the outcome in [5] was inactive. The Potency result in [7] was “inactive”.
As for `CC[C@H]1[C@H](C)[C@H](c2cc(OC)c(OC)cc2OC)[C@@H](C)[C@H](c2cc(OC)c(OC)cc2OC)[C@@]12C=C(OC)C(=O)C=C2OC`, the Potency in test [1] is 27.7 µM (active); in test [9], 18.7 µM (active). Also, in test [5], the result was inactive. Moreover, the Potency entry in test [6] is “inactive”.
Consider `C/C=C(/C)c1c(Cl)c(O)c(C)c2c1Oc1c(Cl)c(O)c(Cl)c(C)c1C(=O)O2`, for which the Potency was 1.96 µM (active) in [1] and 7.41 µM (active) in [7].
Consider `C=C(C)CC[C@H](Cc1c(O)cc(O)c2c1O[C@H](c1ccc(O)cc1)CC2=O)C(=C)C`, for which the Potency in test [1] is 15.6 µM (active); in test [2], 23.5 µM (active); in test [7], 18.6 µM (active). In addition, the Potency result in test [8], in test [9] and in [6] was “inactive” in each case.
Regarding `C=C1CC[C@@H](Br)C(C)(C)[C@]12CC=C(C)C(=O)C2`, the Potency entry in test [1], in test [8], in test [2], in test [9], in [3] and in test [4] was “inactive” in each case.
Consider `C/C=C(/C)c1c(Cl)c(OC)c(C)c2c1Oc1c(Cl)c(O)c(Cl)c(C)c1C(=O)O2`, for which the values for the Potency in [1], in test [4] and in test [7] were 1.39 µM (active), 10.6 µM (active) and 3.71 µM (active), respectively. Further, the Potency result in test [9] and in test [3] was “inactive” throughout.

These data come from PubChem BioAssay (NCATS).
